# Assay results published in PubChem BioAssay (NCI).
# Where “and” joins values, the source holds several entries; their conditions need not be identical. Equal values may be shown once. This is part of a sample that, as a whole, favours compounds with a hit. Of some 83,000 tested, about 20% had one in any assay.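 The endpoint reported here, percent growth, reads 100 for growth as untreated, 0 for no net growth and -100 for all cells dead.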 A number with no mark means an inactive call. Calls of active or inactive are those of the source. Rule for the calls: active = growth percent below 10; inactive = the rest.
# Test system: MDA-MB-468 breast
# Assay: NCI-60 one-dose screen, 48 h (100 = growth as untreated, 0 = no growth, -100 = all killed)
# Conditions: 10 µM unless noted
row,Structure (SMILES),growth
1,CN1CCN(C(=O)[C@]23CCC(C)(C)C[C@H]2C2=CC[C@@H]4[C@@]5(C)C/C(=C/c6ccncc6)C(=O)C(C)(C)[C@@H]5CC[C@@]4(C)[C@]2(C)CC3)CC1,44.6%
2,CC(C)=CCC[C@](C)(O)[C@H]1CC[C@]2(C)[C@@H]1CC[C@@H]1[C@@]3(C)C/C(=C/c4cccc([N+](=O)[O-])c4)C(=O)C(C)(C)[C@@H]3CC[C@]12C,84.3%
3,C[C@H]1[C@H]2C3=CC[C@@H]4[C@@]5(C)C/C(=C/c6ccncc6)C(=O)C(C)(C)[C@@H]5CC[C@@]4(C)[C@]3(C)CC[C@@]2(C(=O)N2CCN(C)CC2)CC[C@@H]1C,41.1%
4,O=C1NC(=O)C(=Cc2cn(Cc3cn(Cc4ccc(Cl)cc4Cl)nn3)c3ccccc23)C(=O)N1,2.08% (active)
5,COc1ccc(/C=C/c2nc(NCCCN(C)C)c3ccccc3n2)cc1,-43.8% (active)
6,O=C(NCc1ccccc1)C1CN(c2ccc(Cl)cc2)N(c2ccc(Cl)cc2)C1=O (stereo unspecified),71.5%
7,C=C1C(=O)O[C@H]2[C@H]1CC/C(C(=O)NCCOCCOCC(=O)Nc1ccc(OC)c(C(N)=O)c1O)=C\CC[C@@]1(C)O[C@@H]21,77.8%
8,O=C1Nc2ccccc2[C@]12CC(c1ccccc1)=NN2,56.5%
9,CCOC(=O)Nc1ccc2c3c(cccc13)-c1ccccc1-2,-11.5% (active)
10,C=CCCCCCCCCCOC(C)=O,105%
11,C=C1C(=O)O[C@H]2[C@H]1CC/C(C(=O)NCCCCCNC(=O)/C1=C/CC[C@@]3(C)O[C@H]3[C@H]3OC(=O)C(=C)[C@@H]3CC1)=C\CC[C@@]1(C)O[C@@H]21,94.9%
12,CC1OC(n2c3ccccc3c3c4c(c5c6ccccc6[nH]c5c32)C(=O)N(CCN[C@H]2CCC[C@@H]2N)C4=O)CC(O)C1O (stereo partly specified),-20% (active)
13,COc1ccc2c(c1)c(-c1noc(C(=O)c3cn(C)c4ncc(Br)cc34)n1)cn2C,76.1%
14,CCc1cc2c(cc1N1CCC(N3CCOCC3)CC1)C(C)(C)c1[nH]c3cc(C#N)ccc3c1C2=O,-38.2% (active)
15,Nc1cc2c(cc1N)-c1ccccc1C2,89.4% and 97.8%
16,COc1cc(NC(N)=NCC(C)(C)COc2ccc(C(F)(F)F)cc2)cnc1C#N,19.6%
17,CC(CC(CCC(=O)O)(c1ccccc1)c1ccccc1)N(C)C (stereo unspecified),98.4%
18,O=C1NC(c2ccc(F)cc2)N=C2C(c3ccccc3)=NOC12 (stereo unspecified),103%
19,N#CC1=C(N)Oc2c(sc3c(F)cccc23)C1c1ccc(Cl)cc1 (stereo unspecified),-42.2% (active)
20,Cc1ccc(C)c2c1C(O)(C#Cc1ccccc1)c1ccccc1C2(O)C#Cc1ccccc1 (stereo unspecified),58.1%
21,O=C(O)C(Cc1ccc(OS(=O)(=O)Cc2ccccc2)cc1)NS(=O)(=O)Cc1ccccc1 (stereo unspecified),105% and 117%
22,O=C(N=c1n(-c2ccccc2)nc2n1CCN2C1=NCCN1C(=O)c1ccc(Cl)cc1)c1ccc(Cl)cc1,73.6%
23,N=c1sc(Cc2cc(Cl)ccc2Cl)cn1CC(=O)c1ccccc1,61.3%
24,Cc1nnc(/N=C2\NC(=O)/C(=C/c3ccc(N(C)C)cc3)S2)s1,87.2%
25,O=C1c2ccccc2C(=O)c2sc(Nc3cccc(Cl)c3)nc21,13.2%
26,COc1cc(N=C2C(=O)N(Cc3ccccc3)c3ccccc32)cc(OC)c1OC,103%
